Compound activity from PubChem BioAssay.
Tgondii IFNg: T. gondii growth inhibition with IFN-gamma, primary screen, cell-based | Toxoplasma gondii growth in IFN-gamma-treated host cells; active compounds read low | activity change, negative = inhibition, % (concentration not given with the values) | hit rate 3.8% among 69,000; in the data active means activity change below about -70%, passing the limit was not always enough;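 further: host cells are HeLa cells infected with Toxoplasma gondii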
* = called active by the depositor. The full list was thinned out, with hits kept by preference.

CC(C)n1c(SCC(=O)O)nc2ccccc21 was read as Tgondii IFNg 29.
`Cc1ccc(O)c(CN(C)Cc2cccc3ncccc23)c1` gave Tgondii IFNg 1.
`CC(=O)Nc1sc2c(c1C#N)CCc1ccccc1-2` gave Tgondii IFNg -90*.
`O=C1CCCN1[C@H]1CN(C(=O)Cc2cccc(F)c2)[C@H]2CCCO[C@@H]12` gave Tgondii IFNg 3.
`COc1cc(OC)c(NC(=O)NCC(c2cccnc2)c2c[nH]c3ccccc23)cc1Cl` (configuration not stated) gave Tgondii IFNg 8.
For O=C(c1cnc2ccccc2c1)N1CCC2(CC(=O)N(c3ccc(F)cc3)C2)C1 (configuration not stated) the results were Tgondii IFNg -31.
Screening CO[C@@H]1CN(C)C(=O)c2cc(NC(=O)c3cccc(F)c3)ccc2OC[C@@H](C)N(C)C[C@H]1C returned Tgondii IFNg 3.
For CCCc1ccc(CN2CCN3C(=O)CN(C)C(=O)C3C2)o1 (configuration not stated) the results were Tgondii IFNg 1.
For Cc1cc(C(=O)Nc2ccc3c(c2)C(=O)N(C)[C@@H]2CC[C@H](CC(=O)NCc4ccc(-c5ccccc5)cc4)O[C@@H]2CO3)no1 the results were Tgondii IFNg -87*.
For Cc1cc(C)c2[nH]c(C)c(CC(=O)N3CCC4(CC3)NC(=O)N(C)C4=O)c2c1 the results were Tgondii IFNg -1.
COc1ccc2[nH]c(C(=O)NC(C)c3ccc4c(c3)CCCO4)c(NC(C)=O)c2c1 (configuration not stated) was read as Tgondii IFNg 15.
CC1CCC2(CC1)Nc1ccccc1S2 (configuration not stated) was read as Tgondii IFNg 8.
`OC(CN1CCNCC1)Cn1ccc2ccccc21` (configuration not stated) gave Tgondii IFNg 23.
c1ccc(-c2ccccn2)nc1 was read as Tgondii IFNg -5.
Screening O=C(CCc1ccccc1)N1CCC2(CC1)Nc1ccc(Cl)cc1-n1cccc12 returned Tgondii IFNg -121*.
NCC(=O)Nc1ccc(-n2nc(C(F)(F)F)cc2-c2ccc3c(ccc4ccccc43)c2)cc1 was read as Tgondii IFNg -87*.
For Cc1cc(C)c2cc(C(=O)Nc3ccc(OC(F)(F)F)cc3)[nH]c2c1 the results were Tgondii IFNg 39.
`CCN(CC)S(=O)(=O)N1CCn2nc(C(=O)Nc3ccccc3)cc2C1` gave Tgondii IFNg 280.
For COc1ccc(-c2nc3c(s2)CN(C(=O)Nc2cccc(SC)c2)CC3)cc1 the results were Tgondii IFNg -116*.
Screening CS(=O)(=O)N1CC=CC1C(=O)NC(c1ccncc1)c1ccc(Cl)cc1 (configuration not stated) returned Tgondii IFNg -16.
CCCCC[C@H](O)/C=C/[C@H]1[C@H](O)CC(=O)[C@@H]1CCCCCCC(=O)O was read as Tgondii IFNg 14.
`Cc1cc(NC(=O)c2cccc3ccccc23)cc(C)c1OCC(=O)N1CCOCC1` gave Tgondii IFNg -2.
`Nc1ncnc2c1ncn2CCOCP(=O)(O)O` gave Tgondii IFNg 8.
`O=C(NCCCc1ccccn1)c1ccc(N2CC(O)C2)nc1` gave Tgondii IFNg -48.
For O=C(NCc1ccc(-c2ccc(F)cc2F)o1)Nc1ccc(Cl)cc1 the results were Tgondii IFNg -69.
Screening C[C@@H]1CN([C@H](C)CO)C(=O)c2cccc(NC(=O)C3CCOCC3)c2O[C@@H]1CN(C)C(=O)Nc1cccc2ccccc12 returned Tgondii IFNg -8.
For CC(=O)Nc1ccc(NC(=O)c2nc(-c3ccc(C)cc3)n3c2CCCCC3)cn1 the results were Tgondii IFNg -99*.
For CCN1CCNC(=O)C12CCN(S(=O)(=O)c1ccccc1)CC2 the results were Tgondii IFNg 88.
CC(C)=CC(=O)N(CCO)Cc1ccccc1C was read as Tgondii IFNg -4.
Screening Cn1cc(C(=O)N2CC[C@@H](c3ccc4ccccc4c3)[C@H](O)C2)cn1 returned Tgondii IFNg -7.
`Cc1ccc(-c2nc(CCNC(=O)c3ccc(C)c(C)c3)cs2)cc1` gave Tgondii IFNg inactive.
`COc1ccc(-c2nc(CN3C(=O)C(O)(c4cccc(C)c4)c4ccccc43)c(C)o2)cc1` (configuration not stated) gave Tgondii IFNg -37.
`CSc1ccccc1NC(=O)Cn1nc(C(F)(F)F)cc1C` gave Tgondii IFNg -66.
Screening O=C1CCCN1CCCn1ccnc1-c1cccc(-n2cccn2)c1 returned Tgondii IFNg 1.
`C=Cn1ncc(CN2CCN(C3CCCCC3)C(=O)C2)c1C` gave Tgondii IFNg -23.
`CCC(=O)N1CCC[C@]2(C[C@@H](OCc3ccncc3)CO2)C1` gave Tgondii IFNg -7.
Screening Cc1ncc2c(c1O)C(C1C(=O)N(c3ccc(F)cc3)N=C1c1ccccc1)OC2 (configuration not stated) returned Tgondii IFNg inactive.
`Cc1ccc2c(c1)NC1(CCN(C(=O)CCc3ccccc3)CC1)c1cccn1-2` gave Tgondii IFNg 5.
For CCOc1cccc(C2c3[nH]c4ccccc4c3CCN2C(=O)COC)c1 (configuration not stated) the results were Tgondii IFNg inactive.
CCOC(=O)c1c(NC(=O)Nc2ccc(C)cc2)sc2c1CCN(C(=O)OCC)C2 was read as Tgondii IFNg -97*.
`O=C(Cn1ncc2c(N3CCCCC3)ncnc21)NCc1ccccc1` gave Tgondii IFNg -92*.
`CC1CCCCN1C(=O)c1cc(-c2cnc(-c3ccccc3)nc2)cn1C` (configuration not stated) gave Tgondii IFNg inactive.
Cc1cc(C)n(Cc2nc(-c3ccc(NC(=O)c4cc(F)ccc4F)cc3)oc2C)n1 was read as Tgondii IFNg -81*.
`CN(C)C(=O)C1CCC2(CCN(C(=O)Nc3cccc(F)c3)CC2)O1` (configuration not stated) gave Tgondii IFNg -46.
Screening CC1(CCC#N)N=C(SCCC#N)N(c2ccccc2)C1=O (configuration not stated) returned Tgondii IFNg -74*.
`Cn1cccc1-c1cc(C(=O)NCCC(=O)Nc2ccccc2F)[nH]n1` gave Tgondii IFNg 19.
`COc1cc(CN(C)Cc2ncc[nH]2)cc2c1OCO2` gave Tgondii IFNg 1.
For Cc1nc(Nc2n[nH]c3c2CN(C(=O)N[C@H](CN(C)C)c2ccccc2)C3(C)C)c2sccc2n1 the results were Tgondii IFNg -75*.
COc1ccc2c3c(n(C)c2c1)[C@@H](CO)N(C(=O)CN(C)C)CC31CN(Cc2nccs2)C1 was read as Tgondii IFNg -109*.
Cc1ccc(CN2C[C@@H]3CCCO[C@H]3[C@@H](N(C)Cc3ccco3)C2)o1 was read as Tgondii IFNg 16.
`c1c[nH]c(CN2CCN(CCn3cncn3)CC2)n1` gave Tgondii IFNg -3.
Screening CS(=O)(=O)c1cnc(N2CCCCC2)nc1C1CCN(C(=O)Cc2ccsc2)CC1 returned Tgondii IFNg -19.
CS(=O)(=O)CC(=O)N1CCCC(OCc2cccnc2)C1 (configuration not stated) was read as Tgondii IFNg -69.
`Cc1ccc(S(=O)(=O)N2C[C@@H](O)COC[C@@H]3O[C@H](CC(=O)NCc4ccc5c(c4)OCO5)CC[C@H]32)cc1` gave Tgondii IFNg -24.
O=C(NCCc1csc(-c2ccc(Cl)cc2)n1)c1cccc(F)c1 was read as Tgondii IFNg -50.
For CC(C)N(CCC#N)C(=O)Nc1ccc2c(c1)CCO2 the results were Tgondii IFNg -32.
For C=CCn1c(=O)c(-c2nc(-c3ccc4c(c3)OCO4)no2)c(O)c2ccccc21 the results were Tgondii IFNg -18.
Screening COc1ccc(S(=O)(=O)Nc2ccc3c(c2)C(=O)N([C@H](C)CO)C[C@H](C)[C@@H](CN(C)S(=O)(=O)c2ccc(Cl)cc2)OCCCC[C@@H](C)O3)cc1 returned Tgondii IFNg 4.
COc1cccc(CNC(=O)N2CCc3nc(-c4ccccc4)sc3C2)c1 was read as Tgondii IFNg 33.
`CCC(=O)Nc1c(C)ccc2nsnc12` gave Tgondii IFNg 8.
`Cc1cccc(CN2C(=O)CC3C2CCN3C(=O)NC2CCCC2)n1` (configuration not stated) gave Tgondii IFNg 2.
